Five molecules from PubChem BioAssay (Tox21) can be followed below.

Test [1] can be described thus: qHTS assay to identify small molecule agonists of H2AX - cell viability counter screen (AID 1224847; calls by dose curve; also: potency is read from the fitted curve at half-maximal effect; nearly all actives have a fitted effect of over 30% in size). Summed up:
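For this counter screen, overnight-attached CHO-K1 cells received test compounds (15 concentrations, 0.76% DMSO final); 3 hr later at 37C, CellTiter-Glo reagent was added and luminescence recorded after 30 min at room temperature.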
(In general: Quantitative high-throughput screening tests each substance at several concentrations.)

Test [2] in a line: qHTS RealTime-Glo MT Cell Viability Assay in HepG2 cells - 24 hour (AID 1224867). Also: nearly all actives have a fitted effect of over 50% in size. Also: potency is read from the fitted curve at half-maximal effect. Summed up: (§1)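 Cell number in HepG2 cultures estimated from NanoLuc luminescence generated by metabolic reduction of a prosubstrate by living cells. The homogeneous, nonlytic format allowed repeated reads at 0, 8, 16, 24, 32 and 40 h of compound exposure.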
Test [3] is described as follows: qHTS RealTime-Glo MT Cell Viability Assay in HEK293 cells - 32 hour (AID 1224868). Also: nearly all actives have a fitted effect of over 50% in size. Also: potency is read from the fitted curve at half-maximal effect. In short, it runs like this:
(§2)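 Homogeneous bioluminescent viability format in HEK293 cells (600 cells/well). Following 5 h at 37 C/5% CO2, 23 nL compound was pintooled; the signal was measured repeatedly during 40 h incubation.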

Test [4] can be described thus: A CellTox Green Cytotoxicity Assay to monitor cytotoxicity in HEK293 cells - 0 hour (AID 1224869). Also: % is scaled to controls: 0 for no effect and ±100 for the full control effect; nearly all actives have a fitted effect of over 50% in size. In short, it runs like this: (§3)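 Seeding of HEK293 cells together with cytotoxicity dye preceded a 5 h incubation at 37 C/5% CO2. Test compounds in DMSO were then added and fluorescence monitored across 40 h.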
Test [5] is described as follows: qHTS RealTime-Glo MT Cell Viability Assay in HepG2 cells - 40 hour (AID 1224870). Also: nearly all actives have a fitted effect of over 50% in size. Also: potency is read from the fitted curve at half-maximal effect. In short, it runs like this:
(§4)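 HepG2 cells (600/well) mixed with RealTime-Glo MT reagent, settled 5 h at 37 C/5% CO2 before compound addition. Nonlytic NanoLuc luminescence from viable-cell prosubstrate reduction read repeatedly during 40 h treatment at 37 C.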

The nature of test [6]: A CellTox Green Cytotoxicity Assay to monitor cytotoxicity in HEK293 cells - 40 hour (AID 1224871). Also: nearly all actives have a fitted effect of over 45% in size. Also: potency is read from the fitted curve at half-maximal effect. Summed up: as §3
Test [7] can be described thus: qHTS RealTime-Glo MT Cell Viability Assay in HEK293 cells - 16 hour (AID 1224872). In short, it runs like this:
as §2

A short description of test [8]: qHTS RealTime-Glo MT Cell Viability Assay in HEK293 cells - 40 hour (AID 1224874). As to conditions: RealTime-Glo luminescence; max response: active compounds read low. In short, it runs like this: (§5)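 Tox21 screen in HEK293 using RealTime-Glo MT chemistry, with cells and reagent co-dispensed. Luminescence proportional to viable cell number was captured at intervals during 40 h compound exposure at 37 C.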

A short description of test [9]: A CellTox Green Cytotoxicity Assay to monitor cytotoxicity in HEK293 cells - 24 hour (AID 1224875). Also: nearly all actives have a fitted effect of over 45% in size. Also: potency is read from the fitted curve at half-maximal effect. As to activity change: % is scaled to controls: 0 for no effect and ±100 for the full control effect. Summed up: as §3
Test [10] is described as follows: qHTS RealTime-Glo MT Cell Viability Assay in HepG2 cells - 32 hour (AID 1224877). Also: nearly all actives have a fitted effect of over 55% in size. Also: potency is read from the fitted curve at half-maximal effect. In short, it runs like this: as §1
Test [11] in a line: A CellTox Green Cytotoxicity Assay to monitor cytotoxicity in HepG2 cells - 24 hour (AID 1224878). Also: nearly all actives have a fitted effect of over 45% in size. Also: potency is read from the fitted curve at half-maximal effect. As to Cytotoxicity: % is scaled to controls: 0 for no effect and ±100 for the full control effect. In short, it runs like this:
(§6)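 Nonlytic assay: viable cells exclude the dye, so fluorescence scales with cell death. HepG2 at 600 cells/well, compounds added after 5 h, signal read across 40 h.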

Test [12] in a line: A CellTox Green Cytotoxicity Assay to monitor cytotoxicity in HepG2 cells - 40 hour (AID 1224879). Also: nearly all actives have a fitted effect of over 40% in size. Also: potency is read from the fitted curve at half-maximal effect. In short, it runs like this:
as §6

The nature of test [13]: qHTS RealTime-Glo MT Cell Viability Assay in HEK293 cells - 0 hour (AID 1224880). Also: top concentration of the series differs between compounds; % is scaled to controls: 0 for no effect and ±100 for the full control effect; nearly all actives have a fitted effect of over 45% in size. In short, it runs like this:
as §5

Test [14] can be described thus: qHTS assay to identify small molecule agonists of H2AX (AID 1224845; active = well fitted activation curve with a large enough effect in the signal ratio in the repeat runs, not every such curve was filed as active; the % refers to the signal ratio; also: potency is read from the fitted curve at half-maximal effect). Summed up:
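Wild-type CHO-K1 cells, plated overnight, exposed 3hr at 37C to 15 concentrations (0.76% DMSO final). Lysed, then HTRF anti-pH2AX (S139) cryptate and anti-H2AX-d2 antibodies, 24 hr room temperature; 665/620 nm emission read.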

Test [15] can be described thus: qHTS RealTime-Glo MT Cell Viability Assay in HepG2 cells - 8 hour (AID 1224873). Also: nearly all actives have a fitted effect of over 55% in size. Also: potency is read from the fitted curve at half-maximal effect. In short, it runs like this:
as §4

Test [16] is described as follows: A CellTox Green Cytotoxicity Assay to monitor cytotoxicity in HepG2 cells - 16 hour (AID 1224876). Summed up:
as §6

Test [17] is described as follows: qHTS assay to identify small molecule antagonists of the estrogen related receptor (ERR) signaling pathway from Tox21 library (AID 1224848). In short, it runs like this:
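ERR reporter cell line (from NTP) seeded 2,000 cells/well, rested 6 h at 37 C/5% CO2, then pin-dosed with compounds in DMSO. After 18 h at 37 C, ONE-Glo added; luminescence read after 30 min at room temperature.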

The nature of test [18]: qHTS assay to identify small molecule agonists of the estrogen related receptor (ERR) signaling pathway from Tox21 library (AID 1224849; calls by dose curve; also: % is scaled to controls: 0 for no effect and ±100 for the full control effect; nearly all actives have a fitted effect of over 15% in size). As to conditions: ERR reporter cell line, ONE-Glo luciferase, 18 h; at 92.4 µM (top of the series) unless noted. In short, it runs like this: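 Six hours post-seeding at 37 C/5% CO2, ERR cells receive DMSO-solubilised compounds; after 18 h at 37 C, ONE-Glo reagent is applied and luminescence recorded.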

Values without a mark were called inactive. Results filed as inconclusive are left out. Active and inactive are the calls of the source. Unless noted, calls follow the shape of the dose curve; as a rule, active = well fitted curve in the direction sought with a large enough effect in the repeat runs; inconclusive = weak or mixed curves; inactive = no such curve, though single readings can be large; an effect the other way counts as inactive or inconclusive.

Turning to `CCN(CC)C(=S)[S-].CCN(CC)C(=S)[S-].[Zn+2]`, the Potency was 50 µM (active) in test [1]; 13.7 µM (active) in [2]; 4.86 µM (active) in [3]; 10.9 µM (active) in test [5]; 5.45 µM (active) in test [6]; 5.45 µM (active) in test [7]. In addition, the Potency in [8] is 2.73 µM (active); in test [9] it was 15.4 µM (active); in test [10], 13.7 µM (active); in [11], 12.2 µM (active); in test [12], 10.9 µM (active). In addition, the Potency result in test [4] and in [13] was “inactive” throughout.
For the molecule `c1ccc2c(c1)OCC(C1=NCCN1)O2` (configuration not stated), the Potency was 49.2 µM (active) in test [14], 23.9 µM (active) in test [6] and 19 µM (active) in [8]. For the same molecule, the Potency result in [4], in [15], in test [9], in [16], in [10] and in [11] was “inactive” throughout. The Potency result in [12] and in test [13] was “inactive” in each case.
As for `CC(C)OC(=S)S`, the Potency result in [2], in [3], in test [4], in [5], in [6] and in [15] was “inactive” each time. In addition, the Potency entry in test [9], in test [10], in test [11] and in test [13] was “inactive” throughout.
As for `Nc1ccccc1C(=O)OC/C=C/c1ccccc1`, the Potency in test [1] was 101 µM (active); in test [3] it was 24.6 µM (active); in [7], 24.6 µM (active); in [8] it was 24.6 µM (active). Moreover, the Potency result in test [5], in test [6], in test [15], in [9], in test [10] and in test [11] was “inactive” each time. For the same molecule, the Potency entry in test [12] and in test [13] was “inactive” in each case.
Turning to `CC(C)CC(C)Nc1ccc(Nc2ccccc2)cc1` (configuration not stated), the Potency is 78.7 µM (active) in test [1]; 47.7 µM (active) in [17]; 21.5 µM (active) in test [3]; 48.2 µM (active) in test [6]; 19.2 µM (active) in test [7]; 42.9 µM (active) in [15]. The Potency in test [8] is 21.5 µM (active). In [18], the activity change, positive = activation is -75.8%. Besides, the Potency result in [4], in test [16] and in test [11] was “inactive” in each case.
